From ChEMBL document CHEMBL1961873, “Compounds: GSK PKIS; Assays: Nanosyn kinase panel” (2012)
Where “and” joins values, the source holds several entries; their conditions need not be identical. Equal values may be shown once.

Target: Fibroblast growth factor receptor 3 (Homo sapiens) (UniProt P22607)
Settings: at 1 µM
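Further: values reported are mean percent inhibition of FGFR3 activity.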

Fibroblast growth factor receptor 3 (Homo sapiens), sequence (P22607 23-806 limits assumed): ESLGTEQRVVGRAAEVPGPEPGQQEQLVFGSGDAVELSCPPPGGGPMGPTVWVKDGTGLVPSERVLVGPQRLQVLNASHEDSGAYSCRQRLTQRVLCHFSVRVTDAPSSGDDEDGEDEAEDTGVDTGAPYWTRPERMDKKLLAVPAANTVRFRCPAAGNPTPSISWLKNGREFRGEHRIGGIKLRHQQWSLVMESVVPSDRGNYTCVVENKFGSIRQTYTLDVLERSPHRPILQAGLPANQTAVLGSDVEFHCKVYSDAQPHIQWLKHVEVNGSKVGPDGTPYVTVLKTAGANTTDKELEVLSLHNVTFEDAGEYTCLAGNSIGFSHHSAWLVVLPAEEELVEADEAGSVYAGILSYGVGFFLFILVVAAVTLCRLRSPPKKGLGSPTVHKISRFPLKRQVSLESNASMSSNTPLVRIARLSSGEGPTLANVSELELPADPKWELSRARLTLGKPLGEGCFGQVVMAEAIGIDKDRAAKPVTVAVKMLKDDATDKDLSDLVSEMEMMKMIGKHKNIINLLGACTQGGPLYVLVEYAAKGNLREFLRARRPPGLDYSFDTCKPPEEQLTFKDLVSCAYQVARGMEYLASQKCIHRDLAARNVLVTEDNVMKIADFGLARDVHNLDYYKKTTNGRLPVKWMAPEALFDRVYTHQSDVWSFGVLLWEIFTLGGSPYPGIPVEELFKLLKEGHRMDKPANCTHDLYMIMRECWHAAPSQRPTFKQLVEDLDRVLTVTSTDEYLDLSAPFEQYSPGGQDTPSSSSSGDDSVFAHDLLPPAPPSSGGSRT

SMILES	inhibition
CC1=C(C(=O)Nc2ccc3[nH]nc(C)c3c2)C(c2ccc(C(F)(F)F)cc2)CC(=O)N1 (stereo unspecified)	8.47%
COc1cc(N2CCN(C(C)C)CC2)ccc1Nc1nc(Nc2cccc3ncccc23)c2cc[nH]c2n1	0.87%
COc1cc(Nc2ncc(-c3ccccc3)o2)cc(OC)c1	10.2%
COc1cccc(Nc2nccc(-c3cnn4ncccc34)n2)c1	10.9%
O=C(Nc1n[nH]c2nnc(-c3cccnc3)cc12)C1CC1	1.8%
CN1CCN(Cc2ccc(-c3cc4ncnc(Nc5ccc(OCc6cccc(F)c6)c(Cl)c5)c4s3)o2)CC1	2.58% and 3.34%
CCCNc1cccc(-n2ncc3c(N/N=C/c4ccncc4)ncnc32)c1	8.88%
CS(=O)(=O)Nc1ccc(-c2ccc3c(NC(=O)C4CC4)n[nH]c3c2)cc1	5.97%
COc1cccc(-n2ncc3c(N/N=C/c4ccc(C(=O)NCCN(C)C)cc4)ncnc32)c1	9.95%
O=C(O[C@H]1CN[C@H](C#Cc2cc3ncnc(Nc4ccc(OCc5cccc(F)c5)c(Cl)c4)c3s2)C1)N1CCOCC1	6.62%
O=C(O[C@H]1CN[C@H](C#Cc2cc3ncnc(Nc4ccc5c(cnn5Cc5ccccc5)c4)c3s2)C1)N1CCOCC1	0.43%
CCn1c(-c2nonc2N)nc2cncc(C(=O)NCCNC)c21	5.02%
O=C(O[C@H]1CN[C@H](C#Cc2cc3ncnc(Nc4ccc5c(ccn5Cc5cc(F)ccc5F)c4)c3s2)C1)N1CCOCC1	3.1%
c1ccc(-c2n[nH]cc2-c2ccnc(-c3ccc(OCCn4ccnc4)cc3)c2)nc1	4.74%
COc1cc2c(cc1Nc1nc(Nc3cccc(F)c3C(N)=O)c3cc[nH]c3n1)N(C(=O)CN1CCN(C(C)C)CC1)CC2	3.19%
CNC(=O)c1cncc(/C=C/c2ccccc2C)c1	4.39%

SMILES	inhibition
N#Cc1cccc(Nc2ncc(-c3ccccc3)o2)c1	4.48%
CCN1CCC(C(=O)Nc2n[nH]c3nnc(-c4cccc(F)c4F)cc23)CC1	2.01%
Nc1nonc1-c1nc2cnccc2n1C1CC1	8.03% and -1.3%
O=C1Nc2ccccc2/C1=C1\CCc2cc(O)ccc21	30.9%
Fc1ccc(Nc2nccc(-c3c(-c4ccc(C(F)(F)F)cc4)nn4ncccc34)n2)cc1F	4.25%
CCS(=O)(=O)c1ccc(OC)c(Nc2ncc(-c3cccc(F)c3)o2)c1	77.3%
OCCCNc1nccc(-c2c(-c3ccc(F)cc3)nn3cc(C(F)(F)F)ccc23)n1	1.53%
CN(c1ccc(NC(=O)NCCN2CCOCC2)cc1)c1ccnc(Nc2ccc(CS(C)(=O)=O)cc2)n1	10.3%
Nc1nccc(-c2c(-c3ccc(F)cc3)ncn2C2CCNCC2)n1	-1.53% and 2.36%
CC1(C)CC(n2cnc(-c3ccc(F)cc3)c2-c2ccnc(N)n2)CC(C)(C)N1	1.55%
Cn1c(-c2nonc2N)nc2cnccc21	1.94%
COc1ccc2ncn(-c3cc(O[C@H](C)c4ccccc4C(F)(F)F)c(C(N)=O)s3)c2c1	3.58%
Cc1c2ccc(N(C)c3ccnc(Nc4cccc(S(N)(=O)=O)c4)n3)cc2nn1C	70.1%
CNC(=O)c1ncccc1Nc1nc(Nc2cc3c(cc2OC)CCCN3C(=O)CN(C)C)nc2[nH]ccc12	4.61%
COC(=O)Nc1nc2cc(Oc3ccc(NC(=O)Nc4ccccc4)cc3)ccc2[nH]1	3.54%
